According to PubChem BioAssay AID2796 (The Scripps Research Institute Molecular Screening Center, 2010):
Among all 320,000 compounds or so, about 8,000 (2.5%) were called active. The sample as a whole holds a higher share of actives than the screen did. Unmarked numbers belong to inactive results. Cut-off read from the data, not from the text of the source: active = activation above about 47%; inactive = the rest.

Biological target: Aryl hydrocarbon receptor (Homo sapiens) (UniProt P35869)
Assay: AHR activators, primary screen, cell-based, luminescence, luciferase reporter, human (AID 2796);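 note: 0% = vehicle wells and 100% = reference agonist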
Conditions: AHR-responsive luciferase reporter cells, at 5 µM, hits give high values

Chain of Aryl hydrocarbon receptor (Homo sapiens) (P35869 whole entry, looked up): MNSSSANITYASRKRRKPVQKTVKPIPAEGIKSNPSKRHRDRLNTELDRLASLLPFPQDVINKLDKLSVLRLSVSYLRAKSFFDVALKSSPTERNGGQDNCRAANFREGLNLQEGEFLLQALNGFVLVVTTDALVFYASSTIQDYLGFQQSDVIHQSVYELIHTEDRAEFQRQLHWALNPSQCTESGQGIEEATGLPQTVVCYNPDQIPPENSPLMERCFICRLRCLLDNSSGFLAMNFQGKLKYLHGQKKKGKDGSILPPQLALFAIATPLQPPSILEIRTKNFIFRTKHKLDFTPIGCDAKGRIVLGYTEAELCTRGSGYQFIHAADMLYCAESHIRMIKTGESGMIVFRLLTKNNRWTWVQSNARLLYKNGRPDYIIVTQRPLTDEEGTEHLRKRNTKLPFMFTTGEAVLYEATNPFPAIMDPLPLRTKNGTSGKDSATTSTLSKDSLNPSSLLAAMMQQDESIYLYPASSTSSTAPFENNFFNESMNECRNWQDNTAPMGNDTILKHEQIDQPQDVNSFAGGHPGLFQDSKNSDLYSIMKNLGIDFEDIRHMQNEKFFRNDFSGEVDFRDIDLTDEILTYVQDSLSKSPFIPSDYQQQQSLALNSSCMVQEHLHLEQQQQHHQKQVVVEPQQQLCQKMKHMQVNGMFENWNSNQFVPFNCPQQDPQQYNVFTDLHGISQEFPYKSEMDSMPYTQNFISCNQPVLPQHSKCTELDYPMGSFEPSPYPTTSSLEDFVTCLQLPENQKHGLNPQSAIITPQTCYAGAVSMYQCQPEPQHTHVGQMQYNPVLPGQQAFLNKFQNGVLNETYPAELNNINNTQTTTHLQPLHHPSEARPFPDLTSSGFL

Row | Structure (SMILES) | activation
1 | C=CCSc1nnc2c(n1)-c1cccc3cccc-2c13 | 56.7% (active)
2 | COc1ccccc1NC(=O)CSc1nnc(Cn2nnc(-c3ccccc3)n2)n1-c1ccccc1 | -0.61%
3 | COc1ccc(C(=O)N2CCN(c3ccc(C(C)=O)cc3F)CC2)cc1S(=O)(=O)NC1CC1 | 2.09%
4 | CC(=O)c1nn(-c2cccc(C(F)(F)F)c2)c(=O)[nH]c1=O | 0.72%
5 | COc1ccc(OC)c(N=Cc2c(O)[nH]c3ccccc23)c1 | 54.3% (active)
6 | COc1ccc2c(c1)CCC/C2=N\OC(=O)c1ccccc1F | 2.52%
7 | CN(Cc1ccccc1)C(=O)COC(=O)/C=C/c1ccc2c(c1)OCO2 | 2.59%
8 | O=C(O)CCCn1cc(NC(=O)COc2cccc(Cl)c2)cn1 | -1.62%
9 | Oc1[nH]c2ccc(Br)cc2c1N=Nc1nn[nH]n1 | 16.2%
10 | COc1cccc(C2c3[nH]c4ccccc4c3CCN2Cc2cccc(C)n2)c1 (configuration not stated) | 17.2%
11 | COc1ccc(Cl)cc1C(=O)NNC(=S)NC(=O)/C=C/c1ccco1 | 4.8%
12 | Cn1c(=O)c2c(ncn2CC(COCc2ccccc2Cl)OCc2ccccc2Cl)n(C)c1=O (configuration not stated) | 0.3%
13 | Cc1ccc2occ(/C=N/NC(=O)c3ccccc3C)c(=O)c2c1 | 6.34%
14 | CCOc1ccc(NC(=O)CCS(=O)(=O)c2ccc3c(c2)CCCN3C(=O)CC)cc1 | 4.35%
15 | CCCC(=O)Nc1ccc(C(=O)NCCCn2ccnc2)cc1 | 0.23%
16 | CN1C(=O)/C(=N/OC(=O)c2ccccc2Br)c2ccccc21 | -2.06%
17 | N#CC1=C(N)Oc2c(sc3ccccc23)C1c1ccco1 (configuration not stated) | 74.7% (active)
18 | COc1cc(OC)cc(C(=O)NCCCn2ccnc2)c1 | 32.8%
19 | COCCN1C2=C(COC(C)(C)C2)C(=S)NC1c1ccccc1 (configuration not stated) | 0.78%
20 | O=S(=O)(NC1CC1)c1ccc2c3c(cccc13)CC2 | 1.23%
21 | Cc1ccc(C)c(N2CCN(C(=O)Cn3ncn4cccc4c3=O)CC2)c1 | 49.4% (active)

Row | Structure (SMILES) | activation
22 | COCCCNC(=O)c1ccc(CNS(=O)(=O)c2ccc(NC(C)=O)cc2)cc1 | 0.77%
23 | CC(OC(=O)CCCc1c[nH]c2ccccc12)C(=O)Nc1ccc(S(N)(=O)=O)cc1 (configuration not stated) | 0.81%
24 | O=[N+]([O-])c1ccc2c(c1)Nc1nc3ccccc3nc1N2 | 36.9%
25 | CCOC(=O)c1cccc(NC(=O)C2CCCN(S(=O)(=O)c3cnc[nH]3)C2)c1 (configuration not stated) | 0.81%
26 | O=C(CSc1nn(-c2ccc(F)cc2)c(=S)s1)NC1CCS(=O)(=O)C1 (configuration not stated) | 3.28%
27 | COc1ccc(N2C(=O)c3ccccc3NC2c2ccc(OC)c(CN3CCOCC3)c2)cc1 (configuration not stated) | 4.09%
28 | COC(=O)c1ccc(/C=C/c2c(-c3ccc(OC)cc3)sc3ccccc23)cc1 | 51.7% (active)
29 | CN(C)C1=NC[C@H](Cc2ccccc2)N1CCc1ccc(F)cc1 | 5.16%
30 | Cn1cncc1C#Cc1c(-c2ccsc2)sc2ccccc12 | 52.7% (active)
31 | O=C(/C(=C/c1cccc(Cl)c1)c1nc2ccccc2[nH]1)c1ccccc1 | 44.8%
32 | CCOc1ccccc1NC(=O)CCS(=O)(=O)c1cccc2nsnc12 | 11.7%
33 | O=C(Nc1ccncc1)c1ccc(Cl)c([N+](=O)[O-])c1 | 0.64%
34 | COc1ccc(COCCN2CCN(S(=O)(=O)c3ccccc3)CCC2=O)cc1 | 2.49%
35 | COc1ccc(/C=N/Nc2ccccc2C(=O)O)cc1 | 3.83%
36 | COc1ccc(NC(=O)c2cc([N+](=O)[O-])ccc2NC(=O)CNC2CCCCC2C)c(OC)c1 (configuration not stated) | 47.4% (active)
37 | O=C(Nc1cccc2cccnc12)c1cccc(Cl)c1 | 59.2% (active)
38 | CC(C)CNc1ncnc2c1cnn2Cc1ccc(Cl)cc1 | 0%
39 | Fc1ccc2nc(Nc3nc4c(s3)CCCC4)sc2c1 | 49.8% (active)
40 | COc1ccc(C(=O)COC(=O)c2ccc3ccccc3n2)cc1 | 2.48%
41 | CN(C)NC(=O)c1csnc1-c1c(Cl)cccc1Cl | 1.27%
42 | c1cnc(N2CCN(c3ccc4ccccc4n3)CC2)nc1 | 120% (active)

Row | Structure (SMILES) | activation
43 | Cc1ccc(C(=O)NNC(=O)c2cccs2)cc1 | -3.24%
44 | Cc1cccc(-c2nc3ccccc3c(=O)n2NC(=O)Cc2ccc(Cl)cc2)c1 | -0.38%
45 | Cn1c(/C(C#N)=C2/CCCCCN2)nc2ccccc21 | 67.6% (active)
46 | CC(=O)c1cc2c(cc1N)OCO2 | 6.34%
47 | COc1ccc(C(=O)Nc2ccccc2C(=O)N/N=C/c2ccccc2OC)cc1 | 103% (active)
48 | Cc1cccc(C)c1NC(=O)CNC(=O)Cc1ccc(Br)cc1 | 5.24%
49 | COC(=O)C1=C(N)Oc2c(oc(CO)cc2=O)C1c1c(F)cccc1Cl (configuration not stated) | -0.25%
50 | Cn1c(=O)n(C)c2cc(/C=N/NC(=O)c3cccc(Br)c3)ccc21 | 31.6%
51 | CC1CCc2c(sc3nc4n(c(=O)c23)CCS4)C1 (configuration not stated) | -1.18%
52 | CC(C)CC1NC(=O)c2cc(Cl)ccc2-n2c1nc1ccccc1c2=O (configuration not stated) | 20.2%
53 | CC(C)Cc1nnc(NC(=O)CCC(=O)Nc2ccc3cn[nH]c3c2)s1 | 24.7%
54 | CCOc1cccc(C(=O)Nc2cnn(Cc3ccccc3)c2)c1 | 47.8% (active)
55 | CCOC(=O)N1CCN(C(=O)c2ccc3nc4cc(Cl)ccc4c(=O)n3c2)CC1 | 5.36%
56 | c1ccc(-c2cc(-c3nnc4sc(-c5ccccn5)nn34)[nH]n2)cc1 | -8.07%
57 | Cc1nnc(C)c2c(C)n(N)c(C)c12 | -0.81%
58 | Cn1c(=O)c2c(nc(N3CCOCC3)n2CCNC2=NCCC2)n(C)c1=O | -1.68%
59 | COc1ccc(CCN(C(=O)COc2ccccc2)c2nc(-c3ccccc3)cs2)cc1OC | 23.4%
60 | COCCN1CCn2c(nc3cc(NS(C)(=O)=O)ccc32)C1 | 4.78%
61 | C[N+](C)(CCCCCC[N+](C)(C)CCCN1C(=O)c2cccc3cccc(c23)C1=O)CCCN1C(=O)c2cccc3cccc(c23)C1=O | 4.39%
62 | COc1cccc(/C=C/C(=O)Nc2ccc3c(c2)OCCO3)c1 | -3.92%
